As usually defined, the AC50 is the concentration at which the activity in the assay is half-maximal.

This is an account of results in PubChem BioAssay (EPA / NIEHS).

One test addresses PGR (gene 5241) (UniProt P06401). Description: TOX21_PR_LUC_Followup_Agonist: Tox21 HEK293 Progesterone Receptor (PR) Agonism Luciferase Follow-Up Assay (AID 2283937; active means hit-call score of the fitted dose curve at least 0.9, where 1 is the maximum; inactive means score below 0.9). In short, it runs like this: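 Seed HEK293-PR-A-luc cells, wait 5 h, add compounds in DMSO, incubate 16 h at 37C, add ONE-Glo, read luminescence after 30 min. Activity is increase over DMSO controls; run with a viability counter-screen.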

Test [1] deals with Thyroid hormone receptor alpha (Rattus norvegicus) + Thyroid hormone receptor beta (Rattus norvegicus) (UniProt P18113+P63059). Description: TOX21_TR_LUC_GH3_Antagonist_Followup: Tox21 GH3 Thyroid Hormone Receptor Antagonism Luciferase Follow-Up Assay (AID 2283942). In short, it runs like this:
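Loss of T3-driven (1.0 nM final) reporter activity in GH3 cells was read by ONE-Glo luminescence after 24 h incubation at 37C; 15-point compound series spanned 92 uM to 5nM final, 1,500 cells/well.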

A further test concerns the target THRA (gene 7067) (UniProt P10827). Description: TOX21_TRA_COA_Antagonist_Followup_ratio: Tox21 Thyroid Hormone Receptor alpha Antagonism through Coactivator Recruitment Follow-Up Assay, Ratio (AID 2283953). In short, it runs like this: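 GST-TRα LBD 2.5 nM, BSA 0.10%, + cpd; then FITC-SRC-2 peptide 200 nM + Tb-anti-GST Ab 2 nM. TR-FRET ratio 520/495 nm. Norm: DMSO = 0%, T3 = 100%.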

For test [2], the target named is THRB (gene 7068) (UniProt P10828). The experiment in a line: TOX21_TRB_BLA_Antagonist_Followup_ratio: Tox21 Thyroid Hormone Receptor beta Antagonism Beta-lactamase (BLA) Follow-Up Assay, Ratio (AID 2283958). The procedure, abridged:
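Cells were plated and allowed to attach for 5 h, then dosed with compounds in DMSO at 11 concentrations for 18 h at 37C. Beta-lactamase reporter activity was measured via CCF4-AM FRET as the 460:530 nm ratio.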

The target is the same in test [3]. Description: TOX21_TRB_BLA_Agonist_Followup_ratio: Tox21 Thyroid Hormone Receptor beta Agonism Beta-lactamase (BLA) Follow-Up Assay, Ratio (AID 2283954). In short, it runs like this: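 Agonist mode: compounds (11-point, triplicate) incubated 18 h with HEK293T cells carrying GAL4-DBD/human TRβ-LBD and UAS-β-lactamase. Blue/green (460/530 nm) FRET ratio read after 2 h CCF4-AM loading; CellTiter-Glo viability run in the same plates.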

Results filed as inconclusive are left out. Activity calls are given as the source filed them. How the source made its calls, unless noted: active means hit-call score of the fitted dose curve at least 0.9, where 1 is the maximum; inconclusive means response in the unintended direction; inactive means score below 0.9.

Sequence of THRB (gene 7068) (P10828 whole entry, looked up): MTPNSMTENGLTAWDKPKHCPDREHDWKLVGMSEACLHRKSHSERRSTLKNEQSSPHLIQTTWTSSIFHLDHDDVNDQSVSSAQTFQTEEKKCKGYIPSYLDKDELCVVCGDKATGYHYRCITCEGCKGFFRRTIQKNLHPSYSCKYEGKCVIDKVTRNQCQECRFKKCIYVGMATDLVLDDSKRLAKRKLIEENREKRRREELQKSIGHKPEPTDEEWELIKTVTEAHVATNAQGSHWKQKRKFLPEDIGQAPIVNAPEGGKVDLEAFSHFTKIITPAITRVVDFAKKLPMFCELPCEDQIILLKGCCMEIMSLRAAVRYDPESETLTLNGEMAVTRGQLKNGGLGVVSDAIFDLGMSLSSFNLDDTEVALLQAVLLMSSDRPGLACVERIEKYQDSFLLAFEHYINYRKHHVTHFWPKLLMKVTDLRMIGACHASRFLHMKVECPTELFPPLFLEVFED
Sequence of THRA (gene 7067) (P10827 whole entry, looked up, the tested form may be a part): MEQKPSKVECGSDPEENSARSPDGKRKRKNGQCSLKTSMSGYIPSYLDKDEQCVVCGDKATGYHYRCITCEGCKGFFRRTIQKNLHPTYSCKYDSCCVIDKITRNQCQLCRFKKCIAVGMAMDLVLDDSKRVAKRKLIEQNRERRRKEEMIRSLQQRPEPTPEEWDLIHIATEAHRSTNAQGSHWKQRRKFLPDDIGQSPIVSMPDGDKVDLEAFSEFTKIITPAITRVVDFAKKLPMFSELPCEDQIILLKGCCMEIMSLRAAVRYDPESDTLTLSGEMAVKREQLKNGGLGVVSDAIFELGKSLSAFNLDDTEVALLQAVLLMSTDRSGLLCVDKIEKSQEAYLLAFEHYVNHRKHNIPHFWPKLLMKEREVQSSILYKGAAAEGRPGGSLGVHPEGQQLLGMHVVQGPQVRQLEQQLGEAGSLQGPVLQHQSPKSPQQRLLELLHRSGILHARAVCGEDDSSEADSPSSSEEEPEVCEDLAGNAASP
Sequence of PGR (gene 5241) (P06401 whole entry, looked up): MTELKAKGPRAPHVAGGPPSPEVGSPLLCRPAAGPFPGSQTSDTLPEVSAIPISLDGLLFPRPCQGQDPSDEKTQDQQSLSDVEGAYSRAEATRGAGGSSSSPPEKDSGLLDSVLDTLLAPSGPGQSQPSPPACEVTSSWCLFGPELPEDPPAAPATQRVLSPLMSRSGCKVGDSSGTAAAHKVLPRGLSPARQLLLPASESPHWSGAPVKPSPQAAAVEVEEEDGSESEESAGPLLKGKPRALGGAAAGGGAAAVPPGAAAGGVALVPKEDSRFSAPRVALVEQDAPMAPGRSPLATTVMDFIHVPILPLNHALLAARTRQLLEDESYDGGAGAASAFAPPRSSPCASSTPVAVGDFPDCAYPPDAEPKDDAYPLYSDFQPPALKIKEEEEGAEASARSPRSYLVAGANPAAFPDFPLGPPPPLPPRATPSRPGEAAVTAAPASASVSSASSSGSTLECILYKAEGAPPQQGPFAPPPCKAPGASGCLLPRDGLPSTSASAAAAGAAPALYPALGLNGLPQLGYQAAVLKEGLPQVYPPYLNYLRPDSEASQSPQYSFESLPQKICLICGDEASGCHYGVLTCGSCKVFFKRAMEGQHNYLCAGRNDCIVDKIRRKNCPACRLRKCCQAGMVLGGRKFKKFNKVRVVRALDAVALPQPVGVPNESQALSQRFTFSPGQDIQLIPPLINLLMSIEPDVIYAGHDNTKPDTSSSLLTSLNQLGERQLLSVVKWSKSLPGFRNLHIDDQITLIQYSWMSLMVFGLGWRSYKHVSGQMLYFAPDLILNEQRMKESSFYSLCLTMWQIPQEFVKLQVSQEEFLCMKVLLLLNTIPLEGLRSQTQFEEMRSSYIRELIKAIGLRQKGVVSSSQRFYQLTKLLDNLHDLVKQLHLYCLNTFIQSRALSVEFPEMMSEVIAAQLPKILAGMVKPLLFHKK

Consider `O=C(Nc1ccc2c(c1)Cc1ccccc1-2)C(F)(F)F`, for which the result with PGR (gene 5241) was inactive.

On to `Oc1c(Cl)cc(Cl)c(Cl)c1Cc1c(O)c(Cl)cc(Cl)c1Cl`, for which the AC50 in test [1] was 12.7 µM (active); with THRB (gene 7068) [2] it was 20 µM (active). For the same compound, the result with THRA (gene 7067) was inactive.

For `C[C@H](CCC(=O)NCC(=O)O)[C@H]1CC[C@H]2[C@@H]3[C@H](O)C[C@@H]4C[C@H](O)CC[C@]4(C)[C@H]3C[C@H](O)[C@]12C`, in the test with THRB (gene 7068) [3], the result was inactive.

As for `OCCCCC(O)CO` (stereo unspecified), the result with THRB (gene 7068) [3] was inactive.
